Cruzain Triton = cruzain (T. cruzi) inhibition with detergent | P25779 | purified cruzain, Z-FR-AMC fluorescence, 0.01% Triton | Potency, µM, hits mostly inhibitors | actives 0.43% (n = 200,000); further: nearly all actives have a fitted effect of over 40% in size
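Detergent-containing arm of a paired screen for aggregation-based inhibition: 0.01% Triton X-100 present. Cruzain at 1.5 nM cleaved 2 uM Z-FR-AMC at pH 5.5 with 5 mM DTT; AMC fluorescence gain over 60 s measured activity.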
Giardia FBPA inh-1 = blocks Giardia fructose-bisphosphate aldolase activity. purified Giardia FBPA. Potency, µM (highest dose often 59.6 µM), most hits filed as inhibitors. actives 0.71% (n = 290,000). AID 2451; further: nearly all actives have a fitted effect of over 55% in size
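40 nM FBPA preincubated 10 min at RT with compound (up to 57.5 uM final), then substrate plus GAPDH/TPI/NAD/arsenate coupling and diaphorase/resazurin added. Fluorescence read after 20 min at RT, 525/598 nm.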
Cruzain noTriton = inhibitors of Trypanosoma cruzi cruzain without detergent | P25779 | purified cruzain, Z-FR-AMC fluorescence, no detergent | Potency, µM, usual class: inhibitors | actives 2.3% (n = 200,000); further: nearly all actives have a fitted effect of over 40% in size
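Purified cruzain at 1.5 nM, pre-incubated 15 min with compound at room temperature in 100 mM sodium acetate pH 5.5, 5 mM DTT, 0.00005% Triton X-100. Reaction started with 2 uM Z-FR-AMC; AMC fluorescence increase over 60 s gives rate.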
Giardia growth = inhibitors of Giardia lamblia growth. shares compounds with Giardia FBPA inh-1. Giardia lamblia trophozoite growth inhibition. Potency, µM (series often up to 57.5 µM), hits mostly inhibitors. actives 5% (n = 1,500). AID 2785;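 further: trophozoites exposed to compound for 48 h at 37 °C; nearly all actives have a fitted effect of over 70% in size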
Mammalian tox = mammalian cytotoxicity of Giardia aldolase inhibitor hits. actives 4% (n = 1,500). Potency, µM (titrated, usually from 57.5 µM), actives largely listed as inhibitors. mammalian cell viability counter-screen, qHTS. shares compounds with Giardia FBPA inh-1;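 further: Chinese hamster ovary cells used as mammalian cytotoxicity surrogate; viability measured as cellular ATP by luminescence; compound exposure lasted 48 h before reading; nearly all actives have a fitted effect of over 60% in size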
Giardia FBPA inh-2 = confirmation of Giardia fructose-bisphosphate aldolase inhibitors. shares compounds with Giardia FBPA inh-1. purified Giardia aldolase enzyme activity, qHTS. Potency, µM (titrated, usually from 57.5 µM), hits mostly inhibitors. actives 5% (n = 1,500). AID 2787; further: nearly all actives have a fitted effect of over 45% in size
Rabbit aldolase = rabbit FBP aldolase inhibition by Giardia aldolase hits; Potency, µM (doses to about 57.5 µM), most hits filed as inhibitors; AID 2794; Rabbit muscle FBPA enzyme inhibition, selectivity counter-screen; actives 4% (n = 1,500); shares compounds with Giardia FBPA inh-1; further: nearly all actives have a fitted effect of over 60% in size
Target sequence (P00883 whole entry, looked up): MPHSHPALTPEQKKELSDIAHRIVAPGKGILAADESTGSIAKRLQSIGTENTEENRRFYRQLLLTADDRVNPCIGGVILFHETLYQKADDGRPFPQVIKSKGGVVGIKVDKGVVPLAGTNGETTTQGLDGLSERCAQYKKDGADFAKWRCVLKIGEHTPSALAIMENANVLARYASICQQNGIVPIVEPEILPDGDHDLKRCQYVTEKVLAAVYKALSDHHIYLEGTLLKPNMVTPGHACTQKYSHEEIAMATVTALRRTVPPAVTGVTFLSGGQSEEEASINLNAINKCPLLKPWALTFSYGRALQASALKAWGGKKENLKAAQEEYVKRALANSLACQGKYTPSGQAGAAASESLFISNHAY
GAPDH counter = GAPDH inhibition flagged for Giardia aldolase hits. Potency, µM (titrated, usually from 57.5 µM), usual class: inhibitors. actives 6% (n = 1,500). shares compounds with Giardia FBPA inh-1. GAPDH coupling enzyme counterscreen, biochemical, qHTS; further: nearly all actives have a fitted effect of over 55% in size
Each line names hits and unclear results; the compound was inactive in the other large screens (follow-up assays come after a bar, where shown); [ ] = dose if it differs, or a comment. This is one part of a sample in which hits are shown more often than they occur. The call rests on the fitted dose curve; in most records, active means well fitted curve in the direction sought with a large enough effect; inconclusive means small, poorly fitted or top-dose-only effect, or another doubt; inactive means no such curve, though single readings can be large; an effect the other way counts as inactive or inconclusive.

CCc1ccc(S(=O)(=O)N2CCN(c3ccc(Cl)c(Cl)c3)CC2)cc1	none (no result: Giardia FBPA inh-1)
O=C(O)c1[nH]c(=O)[nH]c(=O)c1F	Giardia FBPA inh-1 20µM (no result: Cruzain Triton, Cruzain noTriton) | Giardia growth inactive | Mammalian tox inactive | Giardia FBPA inh-2 inactive | Rabbit aldolase inactive | GAPDH counter inactive
Cc1[nH]c(=S)[nH]c(=O)c1CCCO	none (no result: Cruzain Triton, Cruzain noTriton)
COc1ccccc1OCC#CCSc1ncccn1	none (no result: Cruzain Triton, Cruzain noTriton)
CCCc1nnc2n1N=C(c1ccc(OC)c(OC)c1)CS2	none
CCOc1ccc(C(=O)NCc2ccc3c(c2)CCN3C(=O)c2ccc(C)cc2)cc1OCC	none (no result: Giardia FBPA inh-1)
CCN(CC(=O)NCc1ccccc1Cl)CC(=O)Nc1c(F)cccc1F	Giardia FBPA inh-1 18µM (no result: Cruzain Triton, Cruzain noTriton) | Giardia growth inactive | Mammalian tox inactive | Giardia FBPA inh-2 inactive | Rabbit aldolase inactive | GAPDH counter inactive
CCOC(=O)OCC1OC(C#CC(C)(C)C)C=CC1OC(=O)OCC (stereo not drawn)	none (no result: Cruzain Triton, Cruzain noTriton)
NC(=O)C1CCN(CC(=O)Nc2nccs2)CC1	Giardia FBPA inh-1 3.5µM (no result: Cruzain Triton, Cruzain noTriton) | Giardia growth inconclusive | Mammalian tox inactive | Giardia FBPA inh-2 inactive | Rabbit aldolase inactive | GAPDH counter inactive
O=C(Cc1ccc(Cl)cc1)Nc1ccc2oc(-c3ccncc3)nc2c1	none
COc1ccc(CNc2nc3c(c(=O)[nH]c(=O)n3C)n2CCCc2ccccc2)cc1	none
CN1CCc2cccc3c2[C@H]1Cc1ccc(O)c(O)c1-3	Giardia FBPA inh-1 inconclusive
COc1ccc(N)cc1-n1c(C)ccc1C	Giardia FBPA inh-1 inconclusive (no result: Cruzain Triton, Cruzain noTriton) | Giardia growth inactive | Mammalian tox inactive | Giardia FBPA inh-2 inconclusive | Rabbit aldolase inconclusive | GAPDH counter 8.9µM
O=C(CNC(=O)c1ccccc1Cl)OCC(=O)N1CCc2ccccc21	none (no result: Cruzain Triton, Cruzain noTriton)
C=CCN(CC#CCOc1ccccc1OC)CC=C	Giardia FBPA inh-1 20µM (no result: Cruzain Triton, Cruzain noTriton) | Giardia growth inactive[10.4 µM] | Mammalian tox inactive | Giardia FBPA inh-2 inactive | Rabbit aldolase inactive | GAPDH counter inactive
O=C(COC(=O)CNC(=O)c1ccc(Br)o1)Nc1ccc2c(c1)OCCO2	none
Cc1[nH]c(=S)[nH]c(=O)c1CCC1OCCO1	Giardia FBPA inh-1 7.1µM (no result: Cruzain Triton, Cruzain noTriton) | Giardia growth inactive | Mammalian tox inactive | Giardia FBPA inh-2 inactive | Rabbit aldolase inactive | GAPDH counter inactive
CCCCOC(=O)c1ccc(NC(=O)c2cc3c(=O)n4cccc(C)c4nc3n2C)cc1	none (no result: Giardia FBPA inh-1)
CCn1c(O)c(C#N)c(C)cc1=O	Giardia FBPA inh-1 13µM (no result: Cruzain Triton, Cruzain noTriton) | Giardia growth inconclusive | Mammalian tox inactive | Giardia FBPA inh-2 inconclusive | Rabbit aldolase inconclusive | GAPDH counter inconclusive
CCCCOc1ccc(C(=O)Nc2cccc(-c3nc4cccnc4s3)c2)cc1	none (no result: Giardia FBPA inh-1)
O=C(O)c1[nH]c(=O)[nH]c(=O)c1CN1CCCCC1	none (no result: Giardia FBPA inh-1)
COc1cc2c(cc1NC(=S)NC(=O)/C=C/c1ccc(OC)c(OC)c1)oc1ccccc12	none
O=C(CC1SC(=O)N(c2ccccc2)C1=O)Nc1ccc(Cl)cc1 (stereo not drawn)	none (no result: Cruzain Triton, Cruzain noTriton)
COc1ccc(CCn2c(NN=C3CCCCC3)nc3c2c(=O)[nH]c(=O)n3C)cc1	Giardia FBPA inh-1 4.5µM (no result: Cruzain Triton, Cruzain noTriton) | Giardia growth inactive[10.4 µM] | Mammalian tox inactive | Giardia FBPA inh-2 5.6µM | Rabbit aldolase inconclusive | GAPDH counter 7.9µM
CC12CN3CC(C)(CN(C1)C3c1c[nH]c3ccccc13)C2=O (stereo not drawn)	none (no result: Cruzain Triton, Cruzain noTriton)
O=C(Nn1cc(C(=O)Nc2ccc(F)cc2F)c2ccccc2c1=O)c1cnccn1	Giardia FBPA inh-1 18µM (no result: Cruzain Triton, Cruzain noTriton) | Giardia growth inconclusive | Mammalian tox inactive | Giardia FBPA inh-2 inactive | Rabbit aldolase inactive | GAPDH counter inactive
Cc1ccccc1N1CCN(CC(=O)Nc2nccs2)CC1	Giardia FBPA inh-1 11µM (no result: Cruzain Triton, Cruzain noTriton) | Giardia growth inactive | Mammalian tox inactive | Giardia FBPA inh-2 inactive | Rabbit aldolase inactive | GAPDH counter inactive
CCOc1ccc(C(=O)NCC(=O)OCC(=O)c2ccc3c(c2)-c2ccccc2C3)cc1	Cruzain noTriton inconclusive

Compound activity from PubChem.
